Experimental data published in PMC5540273 (PLoS ONE, 2017).

Experiments:
Settings in all cases: concentration: 1 μM, replicates: in singlicate; n = 1
YANK2 = system: T1, YANK2
T1 construct: gene STK32B

YANK3 = system: T2, YANK3
T2 construct: gene STK32C

YES = system: T3, YES
T3 construct: gene YES1

YSK1 = system: T4, YSK1
T4 construct: gene STK25

YSK4 = system: T5, YSK4
T5 construct: gene MAP3K19

ZAK = system: ZAK
ZAP70 = system: ZAP70
p38-alpha = system: T6, p38-alpha
T6 construct: gene MAPK14

p38-beta = system: T7, p38-beta
T7 construct: gene MAPK11

p38-delta = system: p38-delta
p38-gamma = system: T8, p38-gamma
T8 construct: gene MAPK12
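Note: KINOMEscan kinase panel screen.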

| Compound | %Inh (YANK2) [%] | %Inh (YANK3) [%] | %Inh (YES) [%] | %Inh (YSK1) [%] | %Inh (YSK4) [%] | %Inh (ZAK) [%] | %Inh (ZAP70) [%] | %Inh (p38-alpha) [%] | %Inh (p38-beta) [%] | %Inh (p38-delta) [%] | %Inh (p38-gamma) [%] |
| --- | --- | --- | --- | --- | --- | --- | --- | --- | --- | --- | --- |
| COc1ccc(CSc2nnc(-c3ccc4c(c3)CCO4)o2)cc1 | 0 | 0 | 0 | 0 | 0 | 0 | 0 | 0 | 0 | 23 | 0 |
| c1ccc(-c2ccnc3[nH]ccc23)cc1 [SB-693578] | 0 | 8 | 14 | 1 | 93.5 | 25 | 55 | 3 | 0 | 39 | 0 |
| O=c1cc(N2CCOCC2)nc2n(Cc3ccccc3F)ccn12 [GSK2297428] | 0 | 0 | 0 | 0 | 33 | 0 | 0 | 5 | 0 | 26 | 0 |
| COc1ccc2cc(-c3nc(-c4ccccc4C(C)C)[nH]c3-c3ccncc3)ccc2c1 [SB-660566] | 62 | 53 | 25 | 31 | 45 | 31 | 0 | 3 | 2 | 44 | 0 |
| COc1cccc(NC(=O)Nc2ccc(C)c(-c3ccc(C(=O)Nc4ccncc4)cc3)c2)c1 [GSK1398474] | 0 | 10 | 12 | 4 | 24 | 50 | 0 | 6 | 0 | 28 | 27 |
| Cl.Cl.Cl.N#Cc1ccc(CCNc2nccc(-c3cccc(CN4CCNCC4)c3)n2)cc1 [GSK2137462] | 0 | 3 | 6 | 0 | 10 | 10 | 0 | 0 | 0 | 49 | 27 |
| O=C(Nc1n[nH]c2nc(-c3cccs3)c(Br)cc12)C1CC1 [SB-735297] | 11 | 0 | 8 | 0 | 95.3 | 30 | 0 | 4 | 2 | 0 | 0 |
| Cc1ccc(NC(=O)Nc2ccccc2F)cc1-c1ccc(C(=O)Nc2ccncc2)cc1 [GSK1398477] | 12 | 16 | 26 | 3 | 86 | 60 | 0 | 36 | 12 | 36 | 0 |
| COc1ccc(-c2coc3ccc(-c4nnc(C)o4)cc23)cc1 | 9 | 9 | 0 | 1 | 0 | 0 | 18 | 0 | 14 | 0 | 0 |
| Cc1cnc(N)c(/C=C/c2cncc(C(=O)NCCc3ccc(Cl)cc3Cl)c2)c1.Cl [GSK190937] | 0 | 26 | 20 | 4 | 27 | 16 | 0 | 29 | 0 | 25 | 52 |
| NS(=O)(=O)c1cccc(N/C=C2\C(=O)Nc3ccc(S(=O)(=O)Cc4c(Cl)cccc4Cl)cc32)c1 [GSK398099] | 0 | 12 | 22 | 0 | 39 | 4 | 20 | 0 | 0 | 27 | 7 |
| O=c1cc(N2CCOCC2)nc2n(Cc3cccc(Cl)c3Cl)c3ccccc3n12 [GSK2299009] | 0 | 29 | 17 | 21 | 3 | 5 | 0 | 12 | 1 | 16 | 30 |
| COc1ccc(CSc2nnc(-c3ccc4nccn4c3)o2)cc1C(F)(F)F | 8 | 0 | 0 | 14 | 92.3 | 0 | 0 | 4 | 21 | 0 | 3 |
| O=C(Nc1n[nH]c2nc(-c3cccs3)c(Br)cc12)C1CCCC1 [SB-743341] | 15 | 65 | 0 | 0 | 0 | 19 | 0 | 13 | 24 | 24 | 13 |
| CCn1c(-c2ccccc2)nc2cnccc21 [SB-733416] | 0 | 32 | 4 | 0 | 0 | 7 | 0 | 0 | 0 | 56 | 0 |
| Nc1nccc(-c2c(-c3ccc(F)cc3)ncn2C2CCN(Cc3ccccc3)CC2)n1 [SB-219980] | 64 | 30 | 0 | 0 | 34 | 0 | 21 | 99.7 | 18 | 0 | 0 |
